SMN2 splice enh: SMN2 splice variant enhancement | 210,000 tested, 2.8% active | HEK293 SMN2-luciferase splicing reporter, luminescence, 30-36 h | Potency, µM (titrated, usually from 46.1 µM), for the others: at the top dose activity change, positive = activation, most hits filed as activators; further: % of control where 0% means no effect; nearly all actives have a fitted effect of over 55% in size
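qHTS luciferase splicing reporter: luminescence rises when SMN2 exon 7 is included in transfected HEK293 cells. Compound exposure lasted 30-36 h at 37C, with 4.5 mM final sodium butyrate as control, followed by a ONE-Glo read.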
ELG1 DNA repair: inhibitors of ELG1-dependent DNA repair in HEK293T cells. HEK293T ELG1-luciferase reporter, luminescence, 16 h; DNA damage induced by 5-fluorouridine. Potency, µM (top dose mostly 46.1 µM), without a hit: at the highest dose activity change, negative = inhibition, actives largely listed as inhibitors. 330,000 tested, 2.3% active. AID 504467; further: on the % scale 0 is the no-effect control and ±100 the full control effect; nearly all actives have a fitted effect of over 55% in size
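HEK293T cells expressing luciferase-tagged ELG1 (2,000/well) received 5-Fluorouridine plus compound or DMSO for 16 hr at 37 °C. Luciferase was read by ONE-Glo luminescence after 30 min at room temperature.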
NPC1 prom act: activates the NPC1 promoter; Huh7 NPC1 promoter luciferase reporter, 24 h; Potency, µM (titrated, usually from 9.22 µM), for the others: at the highest dose activation, actives largely listed as activators; 320,000 tested, 2.4% active; AID 485313; further: % of control where 0% means no effect; nearly all actives have a fitted effect of over 60% in size
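Stably transfected Huh7 (NPC1 promoter→luciferase), 1500 cells/well in Opti-MEM + 10% FBS, 2 h settle, then compound 24 h at 37 °C. Luminescence after 10 min with Amplite reagent.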
ELG1 genotox: induces genotoxicity in HEK293T cells with luciferase-tagged ELG1; Potency, µM (titrated, usually from 46 µM), without a hit: at the highest dose activity change, positive = activation, actives largely listed as activators; HEK293T ELG1-luciferase reporter, luminescence, 16 h; AID 504466; 330,000 tested, 1.3% active; further: % of control where 0% means no effect; nearly all actives have a fitted effect of over 60% in size
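Reporter readout depends on ELG1 protein level, which increases with genetic stress. After 16 hr compound exposure at 37 °C, luciferase activity was quantified using ONE-Glo.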
Rab9 prom act: activates the Rab9 promoter. Huh7 Rab9 promoter-luciferase reporter, luminescence, 24 h. Potency, µM (highest dose often 9.22 µM), for inactives: top-dose activation, negative = inhibition, usual class: activators. 320,000 tested, 2.8% active; further: % of control where 0% means no effect; nearly all actives have a fitted effect of over 60% in size
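Huh7 cells stably carrying a Rab9 promoter-luciferase reporter, 1500 cells per well in OP-MEM I with 10% FBS, treated with compound 24 hours at 37C. Luciferase activity read by luminescence after 10 minutes with Amplite reagent.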
FLuc counter: inhibits or activates purified firefly luciferase, miR-21 counter-screen. Potency, µM (series often up to 57.5 µM), for the others: at the top dose activity change, negative = inhibition, most hits filed as inhibitors. 360,000 tested, 6.9% active. purified FLuc, Km substrates, luminescence inhibition. AID 588342;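 further: plate controls were vehicle for no effect and reference inhibitor for full effect; nearly all actives have a fitted effect of over 55% in size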
Target sequence (P08659 whole entry, looked up): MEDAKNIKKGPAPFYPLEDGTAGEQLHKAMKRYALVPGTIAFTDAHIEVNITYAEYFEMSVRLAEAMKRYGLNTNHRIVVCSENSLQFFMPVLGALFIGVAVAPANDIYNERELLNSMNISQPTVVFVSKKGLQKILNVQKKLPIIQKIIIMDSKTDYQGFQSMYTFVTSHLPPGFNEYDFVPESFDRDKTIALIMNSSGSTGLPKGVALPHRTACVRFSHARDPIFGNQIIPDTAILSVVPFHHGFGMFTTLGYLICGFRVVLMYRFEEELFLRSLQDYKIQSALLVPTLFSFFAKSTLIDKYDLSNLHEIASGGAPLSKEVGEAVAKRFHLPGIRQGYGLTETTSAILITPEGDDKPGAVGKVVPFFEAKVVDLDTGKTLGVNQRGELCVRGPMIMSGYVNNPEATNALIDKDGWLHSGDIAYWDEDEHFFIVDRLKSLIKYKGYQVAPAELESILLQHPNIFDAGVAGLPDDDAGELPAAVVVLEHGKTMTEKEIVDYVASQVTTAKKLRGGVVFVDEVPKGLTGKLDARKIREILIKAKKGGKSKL
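Biochemical qHTS of compounds, final roughly 60 µM downward over six points, against 10 nM purified firefly luciferase using Km concentrations of substrates (10 uM D-luciferin, 10 uM ATP) in Tris acetate pH 7.5 buffer; luminescence output.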
Active calls of the source: *; ? = inconclusive; / = no result shown. Rows were chosen to be rich in hits. Some 9.4% of all compounds tested hit in one or more screens of this group. The call rests on the fitted dose curve; in most records, active means well fitted curve in the direction sought with a large enough effect; inconclusive means small, poorly fitted or top-dose-only effect, or another doubt; inactive means no such curve, though single readings can be large; an effect the other way counts as inactive or inconclusive. Potency means the concentration at half of the fitted maximal effect.

SMILES	SMN2 splice enh	ELG1 DNA repair	NPC1 prom act	ELG1 genotox	Rab9 prom act	FLuc counter
Cc1cccc(NC(=O)/C(C#N)=C/c2ccc(Cl)cc2)n1	/	5%	1%	-3%	0%	2.4µM*
CCOc1ccc(-c2nc(=S)[nH][nH]2)cc1	?	?	15%	?	?	15µM*
CCOC(=O)c1c(N)sc(C(=O)OCCOC)c1C	5%	?	29%	1%	?	?
Oc1cccc2ccc(/C=C/c3ccccc3Br)nc12	/	?	3.5µM*	?	?	3.4µM*
CCOc1ccc(S(=O)(=O)N2CCCC(C(=O)NCc3cccnc3)C2)cc1 (centres undefined)	/	-8%	-1%	-8%	0%	-1%
Cc1ccc(N=Cc2c(O)c3ccccc3n(C)c2=O)cc1	/	8%	-2%	3%	12%	0.43µM*
COc1ccc(CN(C(=O)c2cc3ccccc3oc2=O)C2CCCCC2)cc1OC	25%	?	20%	2%	17%	27µM*
CN(C)c1ccc(C(CNS(=O)(=O)c2ccc(Br)cc2)N2CCCC2)cc1 (centres undefined)	/	/	/	/	/	-4%
CCc1nc2oc3ccccc3c(=O)c2c(=O)n1CCOC	-9%	6%	0%	2%	-14%	-1%
Cc1ccc(N2CCN(C(=O)Nc3cn(CC(C)C)c(=O)c4ccccc34)CC2)c(C)c1	/	/	/	/	/	-2%
Cc1ccc(C(=O)Nc2sc3c(c2C(=O)O)CCCCC3)o1	13µM*	3%	3.5µM*	2%	3.5µM*	2.7µM*
CC(C)OCCCNC1=C(Cl)C(=O)c2ccccc2C1=O	/	2%	14%	4%	13%	13µM*
CCCCNC(=O)CCn1c(=O)c2cccn2c2cccnc21	/	/	/	/	/	-1%
Cc1occc1C(=O)Nc1ccc(Br)cc1F	19%	?	?	?	3.2µM*	21µM*
COc1ccc(/C=C/C(=O)OC(C)C(=O)c2ccccc2)cc1OC (centres undefined)	/	9%	0%	12%	-3%	-16%
COc1cc(/C=N/NC(=O)c2ccc3c(c2)OCCO3)cc(Cl)c1O	/	?	22%	10%	2%	13µM*
CC1CCc2sc(C(=O)NC(C)C3CCCO3)cc2C1 (centres undefined)	/	?	?	?	?	11µM*
O=C(Nc1ncc(Cc2cccc(C(F)(F)F)c2)s1)c1ccc(-c2cccc([N+](=O)[O-])c2)o1	/	12µM*	-10%	-5%	-15%	6%
Nc1nonc1-c1noc(COc2ccccc2Cl)n1	11µM*	?	1.4µM*	5.2µM*	1.1µM*	4.8µM*
CC(=O)c1c(C)[nH]c(C(=O)OCC(=O)Nc2cccc(S(=O)(=O)N(C)C)c2)c1C	-47%	13µM*	-2%	-7%	-9%	0%
Fc1ccccc1Cc1cn2cc(-c3ccc(Cl)cc3)nc2s1	?	/	/	/	/	0.3µM*
CC(C)N(Cc1ccccc1)C(=O)C1CCCN(c2ncnc3onc(-c4ccc(F)cc4)c23)C1 (centres undefined)	/	/	/	/	/	-2%
Cc1ccc(CSC2=Nc3ccccc3C3=NC(CCC(=O)NCCc4ccccc4)C(=O)N23)cc1 (centres undefined)	/	/	/	/	/	-8%
Cc1ccc(NC(=O)Cc2nc(COC(=O)c3c(F)cccc3Cl)cs2)cc1	/	18µM*	/	-1%	/	/
CCn1c(/C=C/c2ccccc2)nc2ccccc2c1=O	/	-19%	-1%	-7%	0%	-17%
SMILES	SMN2 splice enh	ELG1 DNA repair	NPC1 prom act	ELG1 genotox	Rab9 prom act	FLuc counter
CCOc1ccc(OCc2ccc(C(=O)NN)o2)cc1	/	?	0.4µM*	?	?	?
Cc1ccc(NC(=O)CCCn2c(=O)c3cccn3c3cccnc32)cc1C	/	/	/	/	/	3%
COc1ccc(-c2cc(C(=O)Oc3ccc(C)cc3)c3ccccc3n2)cc1	15%	/	/	/	/	?
CC1CCCN(C(=O)CSc2nc3ccccc3o2)C1 (centres undefined)	19%	?	2.5µM*	?	3.2µM*	17µM*
CN(Cc1ccccc1)C(=O)Nc1ccc2c(c1)N(C)C(=O)c1ccccc1S2	/	/	/	/	/	1%
N/C(=N/OCC(=O)Nc1cccc2ccccc12)c1nonc1N	-11%	2%	3%	-2%	1%	-6%
CCn1c(C(=O)N2CCC(C(=O)N3CCN(c4cc(C)ccc4C)CC3)CC2)cc2sccc21	-42%	/	/	/	/	-20%
Cc1cc(NC(=O)c2cc(-c3ccc(Br)cc3)on2)no1	10%	2%	-2%	4%	-1%	-1%
CCCCCCCn1c2c(c(=N)c3ccccc31)CCC2	/	4.1µM*	-40%	-9%	-46%	0%
CC(=O)OCOC(c1ccc2ccccc2c1)P(=O)(OCOC(C)=O)OCOC(C)=O (centres undefined)	-22%	/	/	/	/	/
O=C(OCC(=O)N1CCCC1)c1c(Cl)cccc1Cl	/	?	1%	12%	0%	-13%
COc1ccc(C(=O)Cc2nnc(C)s2)c(OC)c1	?	?	17%	?	?	?
C/C(=N\Nc1nc2ccccc2[nH]1)c1ccc2c(c1)OCCO2	/	?	-38%	-4%	-5%	6µM*
O=C(CS(=O)(=O)c1ccccc1)c1cc2cc(F)ccc2oc1=O	/	27%	12%	3%	-1%	1.9µM*
COc1ccc2cc(C(=O)CS(=O)(=O)c3ccccc3)c(=O)oc2c1	/	?	-11%	?	0%	0.95µM*
O=C(CN1C(=O)C(=O)N(Cc2ccco2)C1=O)Nc1ccccc1	/	?	/	2%	/	/
Cc1ccc(-n2ncc(C(=O)NCCc3c[nH]c4ccccc34)c2C2CCN(C(=O)OC(C)(C)C)CC2)cc1C	-1%	/	/	/	/	-6%
O=C(Nc1nc(-c2ccc(-c3ccccc3)cc2)cs1)C1=COCCO1	-21%	?	-2%	17%	-6%	?
O=C(CN1C(=O)C2(SCC(=O)N2c2cccc(Cl)c2)c2ccccc21)NCCc1ccccc1 (centres undefined)	/	/	/	/	/	-10%
O=C(N/N=C/c1ccccc1)c1ccc2c(c1)OCO2	/	?	0.56µM*	?	0.4µM*	?
O=C(Nc1ccc(Cl)c(Cl)c1)Nc1cc(C(=O)NC2CC2)ccc1Cl	-14%	26µM*	1%	-17%	-7%	1%

High-throughput results (PubChem)
